Compound activity: PubChem, Broad Institute
EWS-Fli inh – inhibitors of EWS/Fli oncoprotein transcriptional activity | A673 NR0B1-luciferase reporter, viability-normalised | AID 651661 | inhibition, % at 12.6 µM | hit rate 0.67% among 350,000;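 active = mean inhibition of at least 50% after viability correction, with every replicate also passing that limit; inconclusive = mean reaches 50% but only one of two replicates passes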;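 also: firefly luciferase signal divided by Alamar Blue viability fluorescence both relative to DMSO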
SIRT5 inh – inhibitors of human sirtuin-5 desuccinylase; Q9NXA8; Purified SirT5, succinyl-peptide AMC, trypsin-coupled fluorescence; inhibition, % at 15 µM; hit rate 1.1% among 330,000; AID 652115; in the data active = inhibition above about 15%; inconclusive = no clear call, values can overlap the other calls
Target sequence (Q9NXA8 whole entry, looked up): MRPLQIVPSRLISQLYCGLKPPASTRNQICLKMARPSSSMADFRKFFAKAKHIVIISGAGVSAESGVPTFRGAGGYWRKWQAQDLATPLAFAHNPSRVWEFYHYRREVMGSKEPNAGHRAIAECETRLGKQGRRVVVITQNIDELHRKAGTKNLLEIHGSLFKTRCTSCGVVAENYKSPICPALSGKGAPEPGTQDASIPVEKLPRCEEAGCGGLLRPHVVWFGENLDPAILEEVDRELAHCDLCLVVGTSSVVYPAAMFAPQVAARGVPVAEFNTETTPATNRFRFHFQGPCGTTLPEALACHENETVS
PGC1a acetyl inh – PGC1a acetylation modulation, inhibitor mode. U2OS PGC1a acetylation, AlphaScreen anti-acetyl-lysine; with virally co-expressed GCN5 acetyltransferase. inhibition, % at 15.6 µM. AID 651687. hit rate 0.17% among 350,000;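 active = every replicate shows inhibition of at least 40%; inconclusive = mean inhibition at least 40% but some replicate below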
rRNA inh HTS – inhibits bacterial ribosomal RNA function over humanized ribosomes | E. coli WT GFP vs humanized-ribosome RFP mutants, fluorescence, 24 h; hits give low values; DMSO median 0, no signal -100 | GFP signal change (wild-type ribosome), % (test concentration not listed) | hit rate 1.6% among 350,000 | AID 720706;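 active = significant combined selectivity score with lowered wild-type GFP, culture density cut under 30%, mutant RFP and density less affected; inactive = any of these conditions unmet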
LGR2 antag – inhibitors of bursicon-induced Drosophila LGR2 receptor cAMP signaling; HEK293 LGR2, CRE-luciferase, bursicon-stimulated, 4 h; inhibition, % at 9.99 µM; hit rate 0.35% among 380,000; AID 720647;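 active = drop in luminescence signal, shown as inhibition above about 50% in the replicate tests, limit read from the data, passing the limit was not always enough; inconclusive = probably only some replicates passing the limit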;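 also: agonist challenge used bursicon conditioned medium at about half maximal strength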
PAX8 inh HTS – inhibitors of PAX8 transcriptional activity in RMG-I cells | inhibition, % at 12.6 µM | hit rate 1.2% among 360,000 | RMG-I TPO-luciferase reporter, SteadyGlo, 24 h | AID 652154;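 active = mean replicate inhibition at least 60% with every replicate also reaching 60%; inconclusive = only one of the two criteria is met; inactive = mean below 60% and not all replicates reaching 60%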;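 also: luciferase light reporting Pax8 driven TPO promoter activity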
Of the large screens only hits and unclear results are named; the others gave an inactive call. Shown are actives, neighbours in structure and some others; about 3.4% of the full set was active somewhere.

Cc1c2ccncc2cc2c1[nH]c1ccccc12	none
O=C(NCC(c1ccco1)N1CCc2ccccc21)C(=O)Nc1ccc(F)cc1F (stereo not given)	EWS-Fli inh 58 (no result: PGC1a acetyl inh)
C[C@@H]1CN(C)C(=O)c2cc(N)ccc2O[C@@H]1CN(C)C(=O)OC(C)(C)C	none (no result: EWS-Fli inh, SIRT5 inh, PGC1a acetyl inh, LGR2 antag, PAX8 inh HTS)
C[C@@H]1CN([C@H](C)CO)C(=O)c2cc(-c3ccc(F)cc3)cnc2O[C@H]1CN(C)C(=O)c1ccncc1	none (no result: SIRT5 inh, PAX8 inh HTS)
CCN1C(=O)S/C(=C/c2ccc(Sc3nc4ccccc4[nH]3)o2)C1=O	rRNA inh HTS -23
COC(=O)C1=C(C)N(CC(C)C)C(=S)NC1c1cccc(Br)c1 (stereo not given)	none (no result: SIRT5 inh, PGC1a acetyl inh)
CC(C)CC#Cc1cnc2c(c1)C(=O)N([C@@H](C)CO)C[C@@H](C)[C@H](CN(C)C(=O)c1ccc(F)cc1)O2	none (no result: PAX8 inh HTS)
CCCC(=O)Nc1ccc2c(c1)C(=O)N(C)C[C@H](OC)[C@H](C)CN(C(=O)c1ccncc1)[C@H](C)CO2	none
CCC(=O)N1CCN(c2ccc(NC(=O)c3ccc([N+](=O)[O-])o3)cc2Cl)CC1	EWS-Fli inh inconclusive, PAX8 inh HTS 99
CC1CCN(C(=O)c2[nH]cnc2C(=O)NCc2ccc(CNC(=O)OC(C)(C)C)cc2)CC1	SIRT5 inh 17
CC(C)(C)OC(=O)NCc1ccc(CNC(=O)c2[nH]cnc2C(=O)N[C@@H](Cc2ccccc2)C(=O)OC(C)(C)C)cc1	PAX8 inh HTS 76 (no result: SIRT5 inh)
Cc1cc(C)c(C#N)c(SCc2nnc(-c3ccccc3[N+](=O)[O-])o2)n1	none
COC(=O)C1=C(C)N(CC(C)C)C(=S)NC1c1cccc(OC)c1 (stereo not given)	SIRT5 inh 29 (no result: PGC1a acetyl inh)
C[C@@H]1CCCCO[C@H](CN(C)Cc2ccc3c(c2)OCO3)[C@H](C)CN([C@H](C)CO)C(=O)c2cc(NC(=O)Nc3ccc(F)cc3)ccc2O1	PAX8 inh HTS 66.3
COc1ccc(S(=O)(=O)N[C@@H]2CC[C@@H](CC(=O)N3CCc4ccccc4C3)O[C@@H]2CO)cc1	none
O=C1NC(=S)NC1=Cc1ccc(Cl)cc1Cl	rRNA inh HTS -25.2 (no result: SIRT5 inh)
O=C(NN1C(=O)/C(=C/c2ccc(O)c(O)c2)SC1=S)c1ccccc1	rRNA inh HTS -31 (no result: PGC1a acetyl inh)
c1ccc(-c2cncnc2)cc1	SIRT5 inh 25
C[C@@H]1CN([C@H](C)CO)S(=O)(=O)c2ccc(/C=C/c3ccccc3)cc2O[C@H]1CN(C)C(=O)NC1CCCCC1	SIRT5 inh 25
NC(=S)NCc1cccnc1	none (no result: PGC1a acetyl inh)
C[C@H](CO)N1C[C@H](C)[C@H](CN(C)C(=O)NC2CCCCC2)OCCCC[C@H](C)Oc2ccc(NC(=O)Nc3ccc(F)cc3)cc2C1=O	PAX8 inh HTS 65
O=C(C1CCCC1)N1CC(=O)N2[C@H](CO)[C@H](c3ccc(C#Cc4cccc(F)c4)cc3)[C@@H]2C1	none (no result: PAX8 inh HTS)
COc1ccccc1Nc1nc(N)nc(CCl)n1	EWS-Fli inh 57, PAX8 inh HTS 105
O=C1CNC[C@H]2[C@@H](c3ccc(C4=CCCC4)cc3)[C@H](CO)N12	SIRT5 inh 21 (no result: PAX8 inh HTS)
CCOc1ccc(C(=O)Nc2cccc(C(=O)O)c2C)cc1Cl	LGR2 antag 70 (no result: PGC1a acetyl inh)
COc1ccc2c3c(n(C)c2c1)[C@@H](CO)N(C(=O)C1CCCCC1)CC31CCN(C(=O)CN(C)C)CC1	none (no result: PGC1a acetyl inh)
COc1ccc2c3c(n(C)c2c1)[C@@H](CO)N(Cc1ccncc1)CC31CCN(C(=O)Nc2cccc(F)c2)CC1	none (no result: PAX8 inh HTS)
CN1CCN(C(=O)C[C@H]2CC[C@@H]3[C@H](COC[C@H](O)CN3C(=O)Nc3ccc(Cl)cc3)O2)CC1	none
CCC(=O)N(C)C[C@H]1Oc2cc(-c3cccc(OC)c3)ccc2S(=O)(=O)N([C@@H](C)CO)C[C@H]1C	none (no result: PAX8 inh HTS)
O=C(CN1C(=O)C2C3C=CC(C3)C2C1=O)OCC(=O)c1ccc([N+](=O)[O-])cc1 (stereo not given)	none (no result: PGC1a acetyl inh)
Cc1cccc(OCC(=O)NCC(=O)N/N=C/c2ccc(O)cc2O)c1	rRNA inh HTS -30.2
COc1ccc(-n2nnnc2SCC(=O)c2ccc3c(c2)OCCO3)c(OC)c1	SIRT5 inh 26.8 (no result: PAX8 inh HTS)
COc1ccc(CN(C)C[C@H]2Oc3ccc(NS(=O)(=O)c4ccccc4)cc3CC(=O)N([C@@H](C)CO)C[C@@H]2C)cc1	SIRT5 inh 17 (no result: PAX8 inh HTS)
Clc1nnc(N/N=C/c2ccccc2)c2ccccc12	none (no result: EWS-Fli inh, SIRT5 inh, rRNA inh HTS, PAX8 inh HTS)
C[C@H]1CN([C@@H](C)CO)C(=O)c2cccc(NC(=O)Nc3cccc4ccccc34)c2O[C@H]1CN(C)C(=O)Nc1ccc(C(F)(F)F)cc1	none (no result: EWS-Fli inh)
c1ccc(-n2nnnc2Sc2ncnc3sc4c(c23)CCCC4)cc1	LGR2 antag 65.6 (no result: EWS-Fli inh, SIRT5 inh, rRNA inh HTS)
CCN1CCN(c2ccc(S(=O)(=O)N3CCOCC3)cc2NC(=O)/C=C/c2ccc([N+](=O)[O-])cc2)CC1	PAX8 inh HTS 72
Cc1noc(C)c1S(=O)(=O)Nc1ccc2c(c1)C(=O)N([C@H](C)CO)C[C@H](C)[C@@H](CN(C)C(=O)Nc1ccc(F)cc1)OCCCC[C@H](C)O2	none
CC=Cc1ccc2n(c1=O)C[C@H]1[C@H](CO)[C@@H](C(=O)N(C)C)[C@@H]2N1CC1CCCC1 (mixture of isomers)	none (no result: PAX8 inh HTS)
O=C(Oc1ccc(/C=N/O)cc1)c1ccccc1Cl	rRNA inh HTS -29.0 (no result: PGC1a acetyl inh)
C/C=C/c1ccc(C2[C@@H]3CN(C(=O)Nc4ccccc4F)C[C@H]2N3)cc1 (stereo not given in full)	none (no result: SIRT5 inh)
COc1ccccc1S(=O)(=O)N1CC[C@@H]2[C@@H](CO)Nc3ccc(-c4ccccc4)cc3[C@@H]21	PAX8 inh HTS 70.1
O=C(Cc1ccccn1)N[C@H]1CC[C@@H](CCn2cc(-c3ccccc3)nn2)O[C@@H]1CO	none
O=C(CNC(=O)C(c1ccccc1)c1ccccc1)N/N=C\c1cccc(O)c1	none
COC(=O)c1cc(NC(=O)CN(c2ccccc2OC)S(=O)(=O)c2ccccc2)ccc1Cl	rRNA inh HTS -21.3 (no result: EWS-Fli inh, PGC1a acetyl inh, PAX8 inh HTS)
Cc1ccc(C(=O)N/N=C/c2ccc(-c3cccc(Cl)c3)o2)cn1	none (no result: PGC1a acetyl inh)
O=C(Nc1ccccc1C(=O)O)c1ccccc1	none (no result: EWS-Fli inh, SIRT5 inh, rRNA inh HTS, LGR2 antag, PAX8 inh HTS)
Cc1ccc(NC(=O)c2ccc(Cl)c(NC(=O)c3cccs3)c2)cc1	rRNA inh HTS -37 (no result: EWS-Fli inh)
COc1ccc(NC(=O)Nc2ccc3c(c2)C(=O)N([C@@H](C)CO)C[C@H](C)[C@@H](CN(C)S(=O)(=O)c2cn(C)cn2)OCCCC[C@H](C)O3)cc1	none (no result: SIRT5 inh)
C[C@H]1CN([C@@H](C)CO)C(=O)c2c(c3ccccc3n2C)-c2ccccc2CO[C@@H]1CN(C)C(=O)CCC(F)(F)F	PAX8 inh HTS 65
CO[C@@H]1CN(C)C(=O)c2ccc(NC(=O)NC(C)C)cc2OC[C@@H](C)N(C(=O)C2CCC2)C[C@H]1C	none (no result: PAX8 inh HTS)
O=C(O)C[C@H]1C=C[C@@H](NC(=O)Nc2ccccc2)[C@@H](CO)O1	none
C[C@@H]1CN([C@@H](C)CO)C(=O)c2c(c3ccccc3n2C)-c2ccccc2CO[C@@H]1CN(C)Cc1cccc(O)c1	SIRT5 inh 23
